# Assay results taken from PubChem BioAssay (NCATS).
# Several values for one entry are separate records, joined by “and”; a condition that tells them apart may be missing. Identical values can stand only once. Results filed as inconclusive are left out. A call without a number means that no potency is given here. The source holds several records for some structures; these can differ, active in one and inactive in another. Activity calls are given as the source filed them. Unless noted, the call rests on the fitted dose curve; in most records, active means well fitted curve in the direction sought with a large enough effect; inconclusive means small, poorly fitted or top-dose-only effect, or another doubt; inactive means no such curve, though single readings can be large; an effect the other way counts as inactive or inconclusive.
# Key:
# [1] = biological target: Luciferin 4-monooxygenase (Photinus pyralis) (UniProt P08659); experiment: Biochemical firefly luciferase enzyme assay for NPC (AID 624030); further: nearly all actives have a fitted effect of over 70% in size; further: potency means the concentration at half of the fitted maximal effect
# Method in brief: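 Counter-screen for direct inhibition of the luciferase enzyme by approved-drug library compounds, run at 10 nM enzyme in 50 mM Tris acetate (final). Luminescence was read within 5 min of enzyme-buffer addition and normalized to PTC124 versus DMSO (0%).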
# [2] = S16 Schwann cell viability assay (CellTiter-Glo assay) (AID 624031);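 further: native untransfected S16 rat Schwann cells; series mostly up to about 58 µM; nearly all actives have a fitted effect of over 70% in size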
# Method in brief: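 Counter-screen for cytotoxicity: parental S16 rat Schwann cells lacking the PMP22 reporters, treated 24 h with compound, viability from cellular ATP by CellTiter-Glo luminescence, normalized to DMSO (0%) and no-cell wells.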
# [3] = S16 Schwann cell PMP22 intronic element firefly luciferase assay (AID 624032); further: nearly all actives have a fitted effect of over 30% in size; further: potency means the concentration at half of the fitted maximal effect
# Method in brief: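 Rat S16 Schwann cells stably carrying a PMP22 intronic element-driven Fluc reporter were seeded overnight, then exposed to compounds for 24 h at 37 °C. Luminescence was normalized to PTC124 (positive control) and DMSO (0% activity).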
# [4] = S16 Schwann cell PMP22 intronic element beta-lactamase assay (AID 624044; calls by dose curve; further: nearly all actives have a fitted effect of over 15% in size)
# Method in brief: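 Beta-lactamase reporter under a PMP22 intronic regulatory element in stable S16 rat Schwann cells; 24 h compound exposure. 460 nm blue signal normalized between DMSO (0%) and potassium clavulanate, with 535 nm FRET tracking viability; curves classed by r2 and response.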
# [5] = qHTS assay for small molecule activators of the nuclear factor-kappa B (NF-kB) signaling pathway (AID 651749; active means well fitted activation curve with a large enough effect in the signal ratio; the % refers to the signal ratio; further: series mostly up to about 77 µM); conditions: NF-kB-bla ME-180 cells, beta-lactamase FRET ratio, 16 h; stronger effect = higher value
# Method in brief: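 Human ME-180 cervical cells with an NF-kB-bla construct; compounds added via 23 nL pin transfer, DMSO as vehicle; incubation 16 hr. Reporter activity measured by FRET disruption.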
# [6] = qHTS assay for small molecule activators of the p53 signaling pathway (AID 651743; active means well fitted activation curve with a large enough effect in the signal ratio, not every such curve was filed as active; the % refers to the signal ratio; further: series mostly up to about 92 µM); conditions: HCT-116 p53RE-bla, beta-lactamase FRET ratio, 16 h; activation: stronger effect = higher value
# Method in brief: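 Agonist-mode quantitative HTS in HCT-116 cells carrying a p53-response-element beta-lactamase reporter; 16 h compound treatment at 37 C, then FRET substrate loading for 2 h at room temperature and fluorescence read.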
# [7] = qHTS assay for small molecule agonists of the antioxidant response element (ARE) signaling pathway (AID 651741; active means well fitted activation curve with a large enough effect in the signal ratio; the % refers to the signal ratio; further: potency means the concentration at half of the fitted maximal effect)
# Method in brief: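 Reporter: beta-lactamase under ARE, stably in HepG2. Exposure: 16 h, 37 C, compounds delivered in DMSO by pin tool after 5 h cell preincubation. Readout: FRET substrate fluorescence after 2 h at RT.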
# [8] = biological target: Glutaminase kidney isoform, mitochondrial (Homo sapiens) (UniProt O94925); experiment: qHTS for Inhibitors of Glutaminase (GLS): LOPAC Validation (AID 624146);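 further: glutamate product detected by oxidase and peroxidase coupled Amplex red fluorescence gain; series mostly up to about 46 µM; nearly all actives have a fitted effect of over 60% in size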
# Method in brief: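 hKGA in 45 mM KH2PO4 (pH 8.2), 0.02% Tween-20 with compound, then 1mM L-Glutamine (stock as added) plus glutamate oxidase/HRP/Amplex red coupling mix. Fluorescence read initially and after 30 min at RT; signal change reflects glutamate formation.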
# [9] = qHTS of Trypanosoma Brucei Inhibitors: LOPAC Validation (AID 624147)
# Method in brief: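 Activity of T. brucei pyruvate kinase was followed by Kinase-Glo Plus luminescence after the enzyme reacted 45 min at room temperature with 130 uM ADP (final) and substrate. Test compounds were added before ADP at multiple concentrations.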
# [10] = biological target: Glucagon-like peptide 1 receptor (Homo sapiens) (UniProt P43220); experiment: qHTS of GLP-1 Receptor Agonists: LOPAC Validation (AID 624148);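 further: higher luminescence signal means agonism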
# Method in brief: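 HEK293 cells stably co-expressing a cAMP-responsive luciferase reporter and a hypersensitive GLP-1R were plated 12 h at 37 °C and exposed to compounds for 4-6 hr at 37 °C, 5% CO2. Luminescence was read 12 min after adding detection reagent.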
# [11] = qHTS of Nrf2 Activators: LOPAC Validation (AID 624149)
# Method in brief: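 Luciferase signal from ARE activation, read with Steady-Glo after 30 min at room temperature. Compounds were pin-transferred onto AREc32_Fluc cells (1000/well, OPTI-MEM/5% FBS, seeded overnight) and left 24 hr at 37 deg C.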
# [12] = qHTS assay for small molecule disruptors of the mitochondrial membrane potential - 1 hr assay (AID 651754; calls by dose curve; further: nearly all actives have a fitted effect of over 35% in size; further: potency means the concentration at half of the fitted maximal effect)
# Method in brief: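 Mitochondrial potential in living HepG2 cells after 1 hr compound treatment at 37C was read with Mito-MPS dye added for a further 30 min. Red aggregate and green monomer fluorescence were measured; loss of potential leaves dye as cytoplasmic monomers.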
# [13] = HTS Assay for Allosteric Antagonists of the Human D2 Dopamine Receptor: Hit Validation in HTRF (AID 624455);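 further: stable D1 dopamine receptor cell line scored for blocking the D1 response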
# Method in brief: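 Inhibition of the D1-mediated response was measured by HTRF. Cells used were a line stably expressing the D1 dopamine receptor.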
# Sequence of Glutaminase kidney isoform, mitochondrial (Homo sapiens) (O94925 whole entry, looked up, canonical isoform): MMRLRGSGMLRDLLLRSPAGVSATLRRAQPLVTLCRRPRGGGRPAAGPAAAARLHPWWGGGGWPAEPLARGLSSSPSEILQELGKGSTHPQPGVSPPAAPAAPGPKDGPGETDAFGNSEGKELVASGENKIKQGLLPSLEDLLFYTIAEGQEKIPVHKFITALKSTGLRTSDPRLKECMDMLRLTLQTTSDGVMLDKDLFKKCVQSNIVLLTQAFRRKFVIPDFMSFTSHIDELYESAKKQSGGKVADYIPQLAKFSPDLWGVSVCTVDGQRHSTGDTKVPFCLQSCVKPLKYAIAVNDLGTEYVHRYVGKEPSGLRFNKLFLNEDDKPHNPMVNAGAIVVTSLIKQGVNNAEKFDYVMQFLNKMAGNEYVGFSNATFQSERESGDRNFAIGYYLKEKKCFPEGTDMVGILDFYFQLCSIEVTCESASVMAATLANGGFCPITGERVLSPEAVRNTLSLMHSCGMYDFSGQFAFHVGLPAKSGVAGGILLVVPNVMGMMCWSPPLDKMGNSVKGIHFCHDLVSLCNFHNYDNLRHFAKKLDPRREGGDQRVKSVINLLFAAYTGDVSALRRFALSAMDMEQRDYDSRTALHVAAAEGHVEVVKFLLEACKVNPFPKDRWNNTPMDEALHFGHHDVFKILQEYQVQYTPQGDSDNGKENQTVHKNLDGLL
# Sequence of Glucagon-like peptide 1 receptor (Homo sapiens) (P43220 whole entry, looked up): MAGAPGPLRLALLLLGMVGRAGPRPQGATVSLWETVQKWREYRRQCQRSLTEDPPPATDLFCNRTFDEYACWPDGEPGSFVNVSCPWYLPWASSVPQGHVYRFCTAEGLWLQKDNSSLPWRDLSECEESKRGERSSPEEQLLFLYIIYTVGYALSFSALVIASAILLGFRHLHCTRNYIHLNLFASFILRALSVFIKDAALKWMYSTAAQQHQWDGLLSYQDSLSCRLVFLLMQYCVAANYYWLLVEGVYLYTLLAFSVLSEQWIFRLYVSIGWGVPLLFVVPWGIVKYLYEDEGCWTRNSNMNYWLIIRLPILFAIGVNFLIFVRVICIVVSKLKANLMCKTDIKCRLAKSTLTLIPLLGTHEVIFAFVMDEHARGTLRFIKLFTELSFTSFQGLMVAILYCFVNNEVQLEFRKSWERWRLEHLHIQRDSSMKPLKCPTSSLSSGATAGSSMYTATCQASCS
# Sequence of Luciferin 4-monooxygenase (Photinus pyralis) (P08659 whole entry, looked up): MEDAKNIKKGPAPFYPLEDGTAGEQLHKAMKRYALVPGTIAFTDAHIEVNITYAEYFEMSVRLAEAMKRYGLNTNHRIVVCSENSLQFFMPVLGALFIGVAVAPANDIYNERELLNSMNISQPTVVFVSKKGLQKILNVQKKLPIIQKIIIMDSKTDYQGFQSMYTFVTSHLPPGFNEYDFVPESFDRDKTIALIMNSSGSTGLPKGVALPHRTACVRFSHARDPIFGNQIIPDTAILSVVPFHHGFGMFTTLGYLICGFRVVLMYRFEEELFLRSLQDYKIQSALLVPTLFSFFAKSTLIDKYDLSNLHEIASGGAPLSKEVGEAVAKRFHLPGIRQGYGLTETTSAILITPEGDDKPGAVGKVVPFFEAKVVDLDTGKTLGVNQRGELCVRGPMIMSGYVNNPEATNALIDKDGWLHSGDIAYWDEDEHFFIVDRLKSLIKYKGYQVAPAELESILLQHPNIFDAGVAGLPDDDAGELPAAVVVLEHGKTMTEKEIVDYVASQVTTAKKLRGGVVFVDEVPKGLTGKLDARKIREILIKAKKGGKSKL
compound,measurement,setting,value
CC(C)NCC(O)c1ccc([N+](=O)[O-])cc1 (configuration not stated),Potency,[1],inactive
C[C@]12CC[C@@H]3[C@@H](CCC4=CC(=O)CC[C@@H]43)[C@@H]1CC[C@@H]2OC(=O)CCc1ccccc1,Potency,[1],inactive
O=C(O)c1ccccc1O,Potency,[1],inactive
NC1=NC(=O)N2CC12 (configuration not stated),Potency,[1],inactive
same,Potency,[2],inactive
same,Potency,[3],inactive
same,Potency,[4],inactive
C#CC1(O)CCC2C3CCC4=CC(=O)CCC4(C)C3CCC21C (configuration not stated),Potency,[1],inactive
same,Potency,[2],inactive
same,Potency,[3],inactive
same,Potency,[4],inactive
CCCCCCCCCCCCCCCC[N+](C)(C)C,Potency,[1],inactive
same,Potency,[3],8.09 µM (active)
same,activation,[5],1.41% (inactive)
COc1cc([C@@H]2c3cc4c(cc3[C@@H](O)C3COC(=O)C32)OCO4)cc(OC)c1O (some centres not stated),Potency,[1],inactive
Nc1ccc([N+](=O)[O-])cc1,Potency,[1],inactive
same,activation,[6],0.0042% (inactive)
same,activation,[5],-0.186% (inactive)
CCCN(CCC)c1c([N+](=O)[O-])cc(S(N)(=O)=O)cc1[N+](=O)[O-],Potency,[1],inactive
same,Potency,[7],61.1 µM (active)
same,activation,[5],-2.96% (inactive)
C=CC(=O)NCNC(=O)C=C,Potency,[1],inactive
same,Potency,[7],37.6 µM (active) and 30.6 µM (active)
same,activation,[6],-3.11% (inactive) and -4.69% (inactive)
same,activation,[5],-0.065% (inactive) and -1.61% (inactive)
CO/C=C(/C(=O)OC)c1ccccc1Oc1cc(Oc2ccccc2C#N)ncn1,Potency,[1],inactive
same,Potency,[7],13.7 µM (active)
same,activation,[6],25% (inactive)
OCCCBr,Potency,[1],inactive
same,activation,[6],1.31% (inactive)
same,activation,[5],-0.539% (inactive)
NC1CC1c1ccccc1 (configuration not stated),Potency,[8],inactive
same,outcome,[9],inactive
same,outcome,[10],inactive
same,outcome,[11],inactive
COc1ccc(C(c2ccc(OC)cc2)C(Cl)(Cl)Cl)cc1,Potency,[1],inactive
same,Potency,[7],33.5 µM (active) and 61.1 µM (active)
same,activation,[6],2.38% (inactive) and 0.818% (inactive)
same,activation,[5],1.06% (inactive) and 0.442% (inactive) and 3.56% (inactive)
same,Potency,[12],23.7 µM (active) and 37.6 µM (active)
O=C(Nc1ccc(Oc2ccc(Cl)cc2)c(Cl)c1)c1cc(I)cc(I)c1O,Potency,[3],10.2 µM (active)
O=S(=O)(O)C(F)(F)C(F)(F)C(F)(F)C(F)(F)F,Potency,[1],inactive
same,Potency,[7],30.6 µM (active) and inactive
same,activation,[6],-0.542% (inactive) and -4.63% (inactive)
same,activation,[5],-0.249% (inactive) and 0.21% (inactive)
O=[N+]([O-])c1cc([N+](=O)[O-])c2ccccc2c1,Potency,[1],inactive
same,Potency,[7],5.96 µM (active)
same,activation,[6],-0.898% (inactive)
same,activation,[5],-0.323% (inactive)
same,Potency,[12],33.5 µM (active)
c1cc2ccc3cccc4ccc(c1)c2c34,Potency,[1],inactive
same,activation,[6],4.51% (inactive) and 2.05% (inactive)
same,activation,[5],-0.548% (inactive) and 0.897% (inactive)
CN[C@@H]1C[C@@H](c2ccc(Cl)c(Cl)c2)c2ccccc21,Potency,[1],inactive
same,outcome,[9],inactive
same,outcome,[10],inactive
same,outcome,[11],inactive
same,Potency,[13],inactive
O=[N+]([O-])c1c2ccccc2cc2ccccc12,Potency,[1],inactive
same,Potency,[7],53.1 µM (active)
same,activation,[6],4.5% (inactive)
same,Potency,[12],11.9 µM (active)
CC(C)(C)C(O)C(Oc1ccc(Cl)cc1)n1cncn1 (configuration not stated),Potency,[1],inactive
same,Potency,[7],inactive
same,activation,[6],-1.72% (inactive)
same,activation,[5],-0.211% (inactive)
CCOP(=O)(NC(C)C)Oc1ccc(SC)c(C)c1 (configuration not stated),Potency,[1],inactive
same,activation,[6],-4.79% (inactive) and -0.487% (inactive)
same,activation,[5],-0.0757% (inactive) and -0.702% (inactive)
CC(=O)[C@H]1CCC2C3CC[C@H]4C[C@H](O)CC[C@]4(C)C3CC[C@@]21C (some centres not stated),Potency,[8],inactive
same,outcome,[9],inactive
same,outcome,[10],inactive
same,outcome,[11],inactive
CCOCCOC(C)=O,Potency,[1],inactive
same,Potency,[7],inactive
same,activation,[6],-0.566% (inactive)
O=C(O)COc1nc(Cl)c(Cl)cc1Cl,Potency,[1],inactive
same,activation,[6],1.93% (inactive)
same,activation,[5],0.434% (inactive)
CS(=N)(=O)CC[C@H](N)C(=O)O (some centres not stated),Potency,[8],inactive
same,outcome,[9],inactive
same,outcome,[10],inactive
same,outcome,[11],inactive
O=[N+]([O-])c1c(Cl)c(Cl)cc(Cl)c1Cl,Potency,[1],inactive
same,activation,[6],-1.29% (inactive)
same,activation,[5],-0.885% (inactive)
same,Potency,[12],inactive
CC(C)Oc1cccc(NC(=O)c2ccccc2C(F)(F)F)c1,Potency,[1],inactive
same,activation,[6],-2.47% (inactive)
same,activation,[5],1.81% (inactive)
CCCN(CCC)[C@@H]1CCc2ccc(O)cc2C1,Potency,[8],inactive
same,outcome,[9],inactive
same,outcome,[10],inactive
same,outcome,[11],inactive
Nc1ccc(Cl)cc1N,Potency,[1],3.32 µM (active)
same,Potency,[7],4.22 µM (active) and 27.3 µM (active)
same,activation,[6],1.69% (inactive) and 0.406% (inactive)
same,activation,[5],0.983% (inactive) and -0.776% (inactive)
same,Potency,[12],8.41 µM (active)
COCCOCCO,Potency,[1],inactive
same,Potency,[7],inactive
same,activation,[5],-0.521% (inactive) and -1.09% (inactive)
[Cl][In]([Cl])[Cl],Potency,[1],14.8 µM (active)
same,Potency,[7],29.8 µM (active)
Nc1ccc(N=Nc2ccccc2)cc1,Potency,[1],5.26 µM (active)
same,Potency,[7],27.3 µM (active)
same,activation,[6],-2.42% (inactive)
CCCCOC(=O)c1ccccc1C(=O)OCc1ccccc1,Potency,[1],inactive
same,Potency,[7],inactive
same,activation,[6],1.28% (inactive) and 1.63% (inactive)
same,activation,[5],-1.25% (inactive) and 0.0084% (inactive)
O=S(=O)(c1ccc(Cl)cc1)c1ccc(Cl)cc1,Potency,[1],inactive
same,Potency,[7],66.8 µM (active)
same,activation,[6],-0.565% (inactive) and -3.02% (inactive) and 0.243% (inactive)
CCCN(CCC)C1CCc2ccc(O)cc2C1 (configuration not stated),Potency,[8],inactive
same,outcome,[9],inactive
same,outcome,[10],inactive
same,outcome,[11],inactive
O=C(Nc1ccccc1-c1ccc(Cl)cc1)c1cccnc1Cl,Potency,[1],inactive
same,activation,[6],-6.13% (inactive)
same,activation,[5],0.368% (inactive)
CS(=O)(=O)c1ccc(C(=O)C2C(=O)CCCC2=O)c([N+](=O)[O-])c1,Potency,[1],inactive
same,Potency,[7],54.5 µM (active)
same,activation,[6],-1.94% (inactive)
same,activation,[5],-0.467% (inactive)
CCCCC(CC)COC(=O)c1ccccc1C(=O)OCC(CC)CCCC (configuration not stated),Potency,[1],inactive
same,activation,[6],-3.4% (inactive) and 2.22% (inactive)
same,activation,[5],0.371% (inactive) and -1.46% (inactive)
same,Potency,[12],inactive
Nc1ccc(Cl)cc1,Potency,[1],inactive
same,activation,[6],-2.94% (inactive)
same,Potency,[12],inactive
